Experimental data published in PubChem BioAssay AID651871 (Sanford-Burnham Center for Chemical Genomics, 2012).
Where “and” joins values, the source holds several entries; their conditions need not be identical. Identical values can stand only once.

The compounds below were run on HL-1 (assay: cardiomyocyte survival under oxidative or metabolic stress – cell-based, panel, H9c2 and HL-1, ATP luminescence, set 2, SAR follow-up (AID 651871;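 also: cells exposed to stressor for 2 h before ATP readout; reference of the scale not given here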)). Settings: H9c2/HL-1 cardiomyocytes, 2-deoxyglucose stress, with 2-deoxyglucose, run 10, at 79 µM (top of the series).

Row | SMILES | activity (protection/inhibition)
1 | COc1ccc2nc(-c3cc(OC)c(OC)c(OC)c3)cc(C(=O)NCC(=O)Nc3ccc(C(C)=O)cc3)c2c1 | 56%
2 | CCOC(=O)c1cccc(NC(=O)CNC(=O)c2cc(-c3cc(OC)c(OC)c(OC)c3)nc3ccccc23)c1 | 98.6%
3 | COc1ccc2c(c1OC)C(=O)N1c3ccccc3C(=O)N(Cc3cccc(Cl)c3Cl)C21 (stereo not drawn) | 36.7% and -11.3%
